Measured values taken from PubChem BioAssay AID1159580 (chemical genetic matrix, 2015).
Several values for one entry are separate records, joined by “and”; a condition that tells them apart may be missing. Equal values may be shown once. Screen size: about 5,500 compounds; about 2,000 (36%) were called active. Inconclusive results (about 18%) are left out. Rule as the data show it: active = normalized growth mostly below about 0.91 (no sharp cut-off); inconclusive = no clear call, values can overlap the other calls; inactive = mostly above about 0.92. The list shows a part of the results.

Test: chemical genetic growth profiling, strain panel (AID 1159580);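 also: tested at 20 µM; growth read once vehicle control cultures reached saturation at 30 °C; 1 = growth at the plate median or of vehicle wells; lower values mean less growth of the strain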
Conditions: S. cerevisiae deletion strains, growth OD

Measured: normalized growth

CC1CCC2(OC1)OC1CC3C4CC[C@H]5C[C@@H](O)CC[C@]5(C)C4CC(=O)[C@]3(C)C1C2C (stereo partly specified)
inactive: locus YAL013W, strain DEP1, hits give low values 1.01 | locus YAL021C, strain ccr4, hits give low values 0.997 | locus YAL026C, strain drs2, hits give low values 1.03 | locus YAL030W, strain snc1, hits give low values 1.01 | locus YBL061C, strain skt5, hits give low values 1.02 | locus YBR009C, strain hhf1, hits give low values 0.983 | locus YBR021W, strain FUR4, hits give low values 0.991 | locus YBR023C, strain chs3, hits give low values 1.02 | locus YBR171W, strain sec66, hits give low values 1.02 | locus YBR229C, strain ROT2, hits give low values 1.01 | locus YBR231C, strain swc5, hits give low values 0.996 | locus YBR279W, strain paf1, hits give low values 1.01 | locus YCL011C, strain gbp2, hits give low values 1.04 | locus YCL016C, strain dcc1, hits give low values 1.01 | locus YCL029C, strain bik1, hits give low values 0.973 | locus YCL061C, strain MRC1, hits give low values 1.02 | locus YCL069W, strain vba3, hits give low values 1.02 | locus YCR088W, strain abp1, hits give low values 1.03 | locus YDL005C, strain med2, hits give low values 1.01 | locus YDL035C, strain GPR1, hits give low values 1.01 | locus YDL040C, strain nat1, hits give low values 1.01 | locus YDL074C, strain BRE1, hits give low values 0.974 | locus YDL101C, strain DUN1, hits give low values 1.01 | locus YDL134C, strain PPH21, hits give low values 1.01 | locus YDL185W, strain tfp1, hits give low values 0.981 | locus YDL192W, strain arf1, hits give low values 0.992 | locus YDR001C, strain nth1, hits give low values 1.01 | locus YDR069C, strain doa4, hits give low values 1 | locus YDR101C, strain arx1, hits give low values 0.974 | locus YDR137W, strain rgp1, hits give low values 1.02 | locus YDR150W, strain NUM1, hits give low values 1.01 | locus YDR159W, strain sac3, hits give low values 0.962 | locus YDR162C, strain NBP2, hits give low values 1.01 | locus YDR195W, strain ref2 1.04 | locus YDR297W, strain sur2, hits give low values 0.995 | locus YDR318W, strain mcm21, hits give low values 0.975 | locus YDR334W, strain swr1, hits give low values 1.01 | locus YDR335W, strain msn5, hits give low values 1.02 | locus YDR388W, hits give low values 0.982 | locus YDR392W, strain spt3, hits give low values 0.866 | locus YDR502C, strain sam2, hits give low values 0.98 | locus YEL003W, strain gim4, hits give low values 0.999 | locus YEL037C, strain rad23, hits give low values 1.02 | locus YEL061C, strain CIN8 (second series), hits give low values 1.01 | locus YEL061C, strain CIN8, hits give low values 1.01 | locus YER015W, strain faa2, hits give low values 1 | locus YER016W, strain bim1, hits give low values 1.01 | locus YER110C, hits give low values 0.978 | locus YER111C, strain swi4, hits give low values 1.01 | locus YER155C, strain BEM2 (second series), hits give low values 0.97 | locus YER155C, strain BEM2, hits give low values 1.01 | locus YER167W, strain BCK2, hits give low values 1.01 | locus YFR010W, strain ubp6, hits give low values 0.997 | locus YGL078C, strain dbp3, hits give low values 0.982 | locus YGL086W, strain mad1, hits give low values 0.998 | locus YGL167C, strain pmr1, hits give low values 1.01 | locus YGL173C, strain kem1, hits give low values 0.992 | locus YGL227W, strain vid30, hits give low values 1.02 | locus YGL240W, strain doc1, hits give low values 1 | locus YGL248W, strain PDE1, hits give low values 1.02 | locus YGL253W, strain hxk2, hits give low values 1.01 | locus YGR078C, strain PAC10, hits give low values 0.989 | locus YGR135W, strain pre9, hits give low values 0.987 | locus YGR229C, strain SMI1, hits give low values 1 | locus YGR252W, strain gcn5, hits give low values 0.992 | locus YHR013C, strain ard1, hits give low values 1.02 | locus YHR027C, strain rpn1, hits give low values 1.02 | locus YHR030C, strain SLT2, hits give low values 1.01 and 0.963 | locus YHR079C, strain IRE1 (second series), hits give low values 0.988 | locus YHR079C, strain IRE1, hits give low values 0.962 | locus YHR094C, strain hxt1, hits give low values 0.991 | locus YHR129C, strain ARP1, hits give low values 1 | locus YHR142W, strain chs7, hits give low values 1.03 | locus YHR200W, strain rpn10, hits give low values 0.987 | locus YIL066C, strain RNR3, hits give low values 1.01 | locus YIL073C, strain SPO22, hits give low values 0.983 | locus YIL125W, strain kgd1, hits give low values 0.989 | locus YIR030C, strain dcg1, hits give low values 0.984 | locus YJL092W, strain hpr5, hits give low values 1.01 | locus YJL095W, strain BCK1 (second series), hits give low values 1.01 | locus YJL095W, strain BCK1, hits give low values 1 and 0.964 | locus YJL115W, strain asf1, hits give low values 1.03 | locus YJL129C, strain trk1, hits give low values 1.04 | locus YJL134W, strain LCB3, hits give low values 1.01 | locus YJL154C, strain vps35, hits give low values 1.03 | locus YJL164C, strain tpk1, hits give low values 0.989 | locus YJL166W, strain qcr8, hits give low values 1 | locus YJL168C, strain set2, hits give low values 0.986 | locus YJL187C, strain SWE1 (second series), hits give low values 0.997 | locus YJR043C, strain POL32, hits give low values 1 | locus YJR066W, strain TOR1, hits give low values 0.927
